Holding throughout (test): NCI-60 one-dose screen, 48 h (100 = growth as untreated, 0 = no growth, -100 = all killed)
One assay deals with K-562 leukemia. The following applies: 10 µM unless noted.
Another assay concerns MALME-3M melanoma. The note with it: 10 µM unless noted.
The subject of a further assay is RXF 393 renal. The following applies: 10 µM unless noted.
Another assay relates to SF-268 CNS. The following applies: 10 µM unless noted.
The subject of another assay is SF-295 CNS. The following applies: 10 µM unless noted.
A further assay relates to SF-539 CNS. The note with it: 10 µM unless noted.
The next assay relates to UACC-257 melanoma. The following applies: 10 µM unless noted.
The subject of a further assay is M14 melanoma. The following applies: 10 µM unless noted.
A further assay deals with HCT-15 colon. The note with it: 10 µM unless noted.
The next assay deals with HT29 colon. The note with it: 10 µM unless noted.
The test system of another assay is SNB-75 CNS. The following applies: 10 µM unless noted.
The next assay concerns SNB-19 CNS. The following applies: 10 µM unless noted.
In a further assay the test system is U251 CNS. The following applies: 10 µM unless noted.
The next assay deals with PC-3 prostate. The note with it: 10 µM unless noted.
Another assay has as its system SK-MEL-5 melanoma. The note with it: 10 µM unless noted.
A further assay has as its system UACC-62 melanoma. The following applies: 10 µM unless noted.
For another assay, the system named is LOX IMVI melanoma. The following applies: 10 µM unless noted.
In another assay the test system is SK-MEL-28 melanoma. The following applies: 10 µM.
For another assay, the system named is SK-MEL-2 melanoma. The following applies: 10 µM unless noted.
The next assay deals with MDA-MB-231 breast. The note with it: 10 µM unless noted.

About 83,000 compounds went through this panel and 20% of them were active in at least one assay; those are over-represented in the sample as a whole.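 In brief: 96-well plates, 48 h treatment, single concentration, percent growth endpoint.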 Calls of active or inactive are those of the source. Rule for the calls: active = growth percent below 10; inactive = the rest.

The values below come from PubChem BioAssay (NCI).

`COc1ccc(/C=C2\N=C(c3ccccc3)N(c3ccc(-c4nc5ccc(C)cc5s4)cc3)C2=O)cc1`: the growth is 82.4% (inactive) in the assay on K-562 leukemia; 94.6% (inactive) in the assay on MALME-3M melanoma; 99% (inactive) with RXF 393 renal; 61.1% (inactive) with SF-268 CNS; 75.5% (inactive) in the assay with SF-295 CNS; 93.3% (inactive) in the assay with SF-539 CNS. The growth with UACC-257 melanoma is 111% (inactive); in the assay on M14 melanoma it was 98.9% (inactive); in the assay with HCT-15 colon, 82.1% (inactive); in the assay on HT29 colon, 88.9% (inactive); in the assay with SNB-75 CNS, 69.9% (inactive); in the assay with SNB-19 CNS it was 84.3% (inactive). The growth in the assay on U251 CNS is 81.2% (inactive); in the assay on PC-3 prostate it was 63.1% (inactive); with SK-MEL-5 melanoma, 85.3% (inactive); in the assay on UACC-62 melanoma, 73.2% (inactive); in the assay with LOX IMVI melanoma, 98.2% (inactive); in the assay on SK-MEL-28 melanoma, 114% (inactive). Moreover, in the assay on SK-MEL-2 melanoma, the growth was 85.2% (inactive).

Take `N#C/C(=C\c1c(-c2ccccc2)[nH]c2ccccc12)C(=O)c1ccccc1`: the growth was 21.6% (inactive) in the assay with K-562 leukemia; 70.9% (inactive) in the assay with MALME-3M melanoma; 71.3% (inactive) in the assay on MDA-MB-231 breast; 53.6% (inactive) in the assay with SF-268 CNS; 37.1% (inactive) in the assay on SF-295 CNS; 21.7% (inactive) with SF-539 CNS. Further, the growth in the assay on UACC-257 melanoma was 61.6% (inactive); with M14 melanoma, 37.6% (inactive); in the assay on HCT-15 colon, 42.1% (inactive); in the assay on HT29 colon, 16.4% (inactive); in the assay on SNB-19 CNS, 44.5% (inactive); with U251 CNS, 43.3% (inactive). The growth with PC-3 prostate was 44.5% (inactive); in the assay with SK-MEL-5 melanoma it was 21.6% (inactive); with UACC-62 melanoma, 36.3% (inactive); in the assay on LOX IMVI melanoma, 54.2% (inactive); in the assay with SK-MEL-28 melanoma, 55.4% (inactive); in the assay with SK-MEL-2 melanoma it was 47.8% (inactive).

Turning to `CSc1nc2c(c(=O)[nH]1)N=C1c3ccccc3C(=O)C1C(c1ccc(F)cc1)N2` (configuration not stated), the growth in the assay on K-562 leukemia was 62.8% (inactive); in the assay with MALME-3M melanoma, 56.1% (inactive); in the assay on MDA-MB-231 breast, 93.3% (inactive); with SF-268 CNS it was 65.5% (inactive); in the assay on SF-295 CNS, -29% (active); in the assay with SF-539 CNS, 68.7% (inactive). Besides, the growth is 79.1% (inactive) with UACC-257 melanoma; 43.4% (inactive) with M14 melanoma; 46.1% (inactive) with HCT-15 colon; 18% (inactive) with HT29 colon; 26.8% (inactive) in the assay on SNB-75 CNS; 61.6% (inactive) in the assay on SNB-19 CNS. Moreover, the growth was 58.8% (inactive) with U251 CNS; 69.3% (inactive) with PC-3 prostate; 39.8% (inactive) with SK-MEL-5 melanoma; 43.1% (inactive) in the assay on UACC-62 melanoma; 62% (inactive) in the assay on LOX IMVI melanoma; 83.5% (inactive) with SK-MEL-28 melanoma. The growth in the assay on SK-MEL-2 melanoma was 72.1% (inactive).

Consider `COc1ccc(-c2nsc3c2NC(=O)CC3c2ccsc2)cc1` (configuration not stated), for which the growth in the assay with K-562 leukemia was 13.3% (inactive); in the assay on MALME-3M melanoma, 43.6% (inactive); with RXF 393 renal it was 18% (inactive); with SF-268 CNS, 47.1% (inactive); in the assay with SF-295 CNS, 2.29% (active); in the assay on SF-539 CNS, -7.51% (active). Also, the growth was 77.3% (inactive) in the assay with UACC-257 melanoma; 18% (inactive) in the assay on M14 melanoma; 13.8% (inactive) in the assay on HCT-15 colon; 0.633% (active) with HT29 colon; 50% (inactive) in the assay on SNB-19 CNS; 20.4% (inactive) in the assay with U251 CNS. The growth was 24.3% (inactive) in the assay on PC-3 prostate; 22% (inactive) with SK-MEL-5 melanoma; 24.9% (inactive) with UACC-62 melanoma; 33.4% (inactive) in the assay on LOX IMVI melanoma; 42.7% (inactive) in the assay on SK-MEL-28 melanoma; 45.5% (inactive) in the assay with SK-MEL-2 melanoma.

Consider `COC(=O)/C(=C\c1c(-c2ccccc2)[nH]c2ccccc12)S(C)(=O)=O`, for which the growth was 17.2% (inactive) in the assay with K-562 leukemia; 74.1% (inactive) in the assay with MALME-3M melanoma; 49.7% (inactive) with MDA-MB-231 breast; 26.8% (inactive) with SF-268 CNS; 32% (inactive) in the assay on SF-295 CNS; 4.74% (active) in the assay on SF-539 CNS. The growth in the assay with UACC-257 melanoma was 67.4% (inactive); in the assay with M14 melanoma it was 14.9% (inactive); in the assay with HCT-15 colon, 34.5% (inactive); in the assay on HT29 colon it was 8.37% (active); in the assay with SNB-75 CNS, -4.33% (active); with SNB-19 CNS, 37.6% (inactive). The growth in the assay with U251 CNS was 26.4% (inactive); in the assay on PC-3 prostate it was 25.6% (inactive); in the assay with SK-MEL-5 melanoma, 14.3% (inactive); in the assay on UACC-62 melanoma, 37.1% (inactive); in the assay with LOX IMVI melanoma it was 45.1% (inactive); with SK-MEL-28 melanoma, 36.1% (inactive). Moreover, the growth with SK-MEL-2 melanoma is 39.1% (inactive).

Consider `COc1ccc(C2Nc3ncnc(N)c3N=C3c4ccccc4C(=O)C32)cc1` (configuration not stated), for which the growth is 84.5% (inactive) in the assay with K-562 leukemia; 101% (inactive) in the assay with MALME-3M melanoma; 97.9% (inactive) with MDA-MB-231 breast; 84% (inactive) with SF-268 CNS; 96.9% (inactive) in the assay on SF-295 CNS; 100% (inactive) in the assay on SF-539 CNS. Besides, the growth in the assay with UACC-257 melanoma was 102% (inactive); in the assay on M14 melanoma it was 94.8% (inactive); in the assay on HCT-15 colon it was 89.4% (inactive); with HT29 colon, 98.2% (inactive); with SNB-75 CNS, 71.5% (inactive); in the assay on SNB-19 CNS, 82.2% (inactive). The growth is 90.9% (inactive) in the assay on U251 CNS; 78% (inactive) in the assay with PC-3 prostate; 95.6% (inactive) in the assay on SK-MEL-5 melanoma; 117% (inactive) in the assay with UACC-62 melanoma; 92.8% (inactive) in the assay with LOX IMVI melanoma; 113% (inactive) in the assay with SK-MEL-28 melanoma. The growth in the assay with SK-MEL-2 melanoma is 88.5% (inactive).
